From PubChem BioAssay (NCATS)
Values joined by “and” are separate entries in the source; they are usually repeats but may differ in a detail not shown here. Identical values can stand only once. Results filed as inconclusive are left out. Active and inactive are the calls of the source. Unless noted, calls follow the shape of the dose curve; as a rule, active = well fitted curve in the direction sought with a large enough effect; inconclusive = small, poorly fitted or top-dose-only effect, or another doubt; inactive = no such curve, though single readings can be large; an effect the other way counts as inactive or inconclusive.

Legend:
[1] = target: Glucocorticoid receptor (Homo sapiens) (UniProt P04150); test: GR-GFP Redistribution (AID 450;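 active = compounds whose dose series gives a full or clear partial fitted curve of increased nuclear translocation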; also: potency is read from the fitted curve at half-maximal effect); details: U2OS GR-GFP nuclear translocation, laser cytometry, 2 h
[2] = target: Glucocorticoid receptor (Homo sapiens) (UniProt P04150); test: GR-EFC Redistribution (AID 451; calls by dose curve; also: potency is read from the fitted curve at half-maximal effect); details: CHO-K1 GR-EFC translocation, beta-gal luminescence, 2 h
Method in brief: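 CHO-K1 cells expressing nuclear EA and GR-ED fragments of b-gal; compounds titrated up to 46 uM final, 2 h at 37 C. GR nuclear translocation read as complemented b-gal luminescence after 1 h RT detection.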

[3] = target: Mitogen-activated protein kinase 10 (Mus musculus) (UniProt Q61831); test: JNK3 AlphaScreen Assay (AID 530; active = well fitted curve in either direction with a large enough effect, not every such curve was filed as active;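 also: kinase came from lysate of stimulated human HepG2 cells; signal reports phosphorylation of biotinylated GST-cJun 1-79 at Ser73 with 10 µM ATP; % is scaled to controls: 0 for no effect and ±100 for the full control effect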); details: JNK3 lysate, c-Jun phosphorylation; series mostly up to 57.1 µM
Method in brief: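 qHTS format: compounds tested as titrations against IL-1beta/TNF-alpha-activated HepG2 lysate JNK3 with biotin-GST-cJun substrate and 10 uM ATP at room temperature. Loss of anti-phospho-cJun AlphaScreen signal indicates inhibition.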

[4] = target: 3',5'-cyclic-AMP phosphodiesterase 4B (Homo sapiens) (UniProt Q07343); test: qHTS Assay for Inhibitors of PDE-IV (AID 607; active = well fitted activation curve with a large enough effect in the main read-out, with a control signal flat, not every such curve was filed as active; also: % of control where 0% means no effect); details: HEK293 ACTOne CNG channel cells, membrane potential fluorescence; series mostly up to 22.9 µM
Method in brief: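 HEK293 ACTOne cells with CNG channel (1000/well), endogenous PDE4; membrane potential dye, compounds up to 22.9 uM final. Fluorescence Ex 535/Em 590; RO 20-1724 (100 uM final) as reference.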

[5] = Cell Viability - N2a (AID 540); details: N2a mouse neuroblastoma cell viability; activity change, negative = cytotoxicity: at 92.2 µM (top of the series);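 also: plate controls were DMSO alone for no effect and tamoxifen control for full effect; nearly all actives have a fitted effect of over 45% in size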
Method in brief: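 Mouse neuroblastoma N2a cells (1500/well) were preincubated 5 hr at 37 °C, then exposed to compounds for 40 hr at 37 °C in complete medium. Viability was read as intracellular ATP by CellTiter-Glo luminescence; AC50 from Hill fits.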

[6] = Cell Viability - NIH 3T3 (AID 541); details: NIH 3T3 cell viability, qHTS; series mostly up to 92.2 µM;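 also: plate controls were DMSO alone for no effect and tamoxifen positive control for full effect; nearly all actives have a fitted effect of over 25% in size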
Method in brief: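 NIH 3T3 mouse embryo fibroblasts (1000 cells/well) were plated in complete medium and treated with compound for 40 hr at 37 °C. Viability was read as intracellular ATP by CellTiter-Glo luminescence; AC50 values came from Hill-equation fits of concentration-response data.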

[7] = Cell Viability - HUV-EC-C (AID 542); details: HUV-EC-C endothelial cell viability, qHTS; series mostly up to 92.2 µM; also: % is scaled to controls: 0 for no effect and ±100 for the full control effect; nearly all actives have a fitted effect of over 35% in size
Method in brief: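 HUV-EC-C normal human vascular endothelial cells, 1000 cells/well, pre-incubated 5 hr at 37 °C, then exposed to compounds for 40 hr at 37 °C in complete medium. Viability measured as intracellular ATP by CellTiter-Glo luminescence; AC50 from Hill fits.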

[8] = Cell Viability - H-4-II-E (AID 543); details: H-4-II-E rat hepatoma viability; series mostly up to 92.2 µM; also: % is scaled to controls: 0 for no effect and ±100 for the full control effect; nearly all actives have a fitted effect of over 35% in size
Method in brief: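 Rat hepatoma H-4-II-E cells (1500/well) were plated, incubated 5 hr at 37 °C, then exposed to compounds for 40 hr at 37 °C. Cellular ATP was read by CellTiter-Glo luminescence; AC50 came from Hill-equation fits of concentration-response data.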

[9] = Cell Viability - SH-SY5Y (AID 544); details: SH-SY5Y neuroblastoma cell viability; series mostly up to 92.2 µM; also: nearly all actives have a fitted effect of over 55% in size
Method in brief: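 Human neuroblastoma SH-SY5Y cells (1500/well) in complete medium were exposed to compounds for 40 hr at 37 °C; intracellular ATP was then quantified by CellTiter-Glo luminescence after 20 min at room temperature. AC50 came from Hill-equation concentration-response fits.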

[10] = Cell Viability - Renal Proximal Tubule (AID 545); details: renal proximal tubule cells viability, primary cells of rat origin; series mostly up to 91.7 µM; also: nearly all actives have a fitted effect of over 40% in size
Method in brief: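 Viability taken as intracellular ATP (CellTiter-Glo luminescence) after 40 hr, 37 °C compound treatment of primary proximal tubule cells from rat kidney, 1000 cells/well; Hill-equation fits of qHTS concentration-response data gave AC50.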

[11] = Cell Viability - Mesenchymal (AID 546); details: mesenchymal cells viability, qHTS; series mostly up to 91.7 µM;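 also: cells exposed to compound for 40 hours before reading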
Method in brief: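 Human kidney mesenchymal cells from normal renal glomeruli, 1000 cells/well, rested 5 hr at 37 °C, then treated 40 hr at 37 °C in complete medium. Cellular ATP read by CellTiter-Glo luminescence; AC50 from Hill-equation fits.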

[12] = Cellular Toxicity (caspase-3) HepG2 (AID 654); details: HepG2 caspase-3 activation, luminescence, 0% = DMSO only, 100% = tamoxifen; series mostly up to 92.2 µM;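 also: cells exposed to compound for 16 hours before reading; 0% = DMSO alone and 100% = caspase signal from 100 µM tamoxifen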
Method in brief: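 HepG2 cells (1500/well) in complete medium were treated with compounds for 16 hr at 37 °C. Caspase-3/7 activity was then read as luminescence from peptide-aminoluciferin cleavage. AC50 came from Hill fits, normalized to DMSO and 100 uM tamoxifen.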

[13] = Cellular Toxicity (caspase-3) HUV-EC-C (AID 656); details: HUV-EC-C cells, caspase-3 activation (apoptosis), vehicle = 0, 100 µM tamoxifen = 100%; series mostly up to 92.2 µM
Method in brief: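 Luminescent Caspase-Glo 3/7 readout after 16 h, 37 °C compound exposure of HUV-EC-C endothelial cells, 1000 per well, complete medium. AC50 derived by Hill fitting, with DMSO as baseline and 100 uM tamoxifen as full activation.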

[14] = Cellular Toxicity (caspase-3) SHSY5Y (AID 657); details: SH-SY5Y caspase-3 activation, DMSO zero, 10 µM staurosporine = 100%; series mostly up to 91.7 µM
Method in brief: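 Luminescent Caspase-Glo 3/7 read-out, 1 hr room temperature, follows 16 hours of compound treatment of SH-SY5Y cells at 37 °C. Normalization: DMSO basal, 10 uM staurosporine as 100%; AC50 values from Hill-equation concentration-response fits.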

[15] = Cellular Toxicity (caspase-3) MRC-5 (AID 659); details: MRC-5 cells, luminescence, normalized: DMSO 0%, 10 µM staurosporine 100%; series mostly up to 91.7 µM
Method in brief: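 MRC-5 human normal lung fibroblasts, 1500 cells/well, treated 16 h at 37 °C in complete medium. Caspase 3/7 measured by Caspase-Glo luminescence after 1 h at room temperature. Normalized to DMSO and 10 uM staurosporine; AC50 from Hill fit.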

[16] = Cellular Toxicity (caspase-3) Mesangial (AID 660); details: mesangial cells, normalized: DMSO 0%, 100 µM tamoxifen 100%; series mostly up to 91.7 µM
Method in brief: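 Human renal glomerular mesangial cells (1000/well) were treated with compounds for 16 h at 37 °C in complete medium, then caspase 3/7 activity was read by Caspase-Glo luminescence. Data were normalized to DMSO and 100 uM tamoxifen; AC50 from Hill fits.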

[17] = Cellular Toxicity (caspase-3) SK-N-SH (AID 661); details: SK-N-SH caspase-3 activation, qHTS, DMSO as zero, staurosporine as full; series mostly up to 91.7 µM
Method in brief: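 SK-N-SH human neuroblastoma cells (1500/well) were treated with compounds for 16 hr at 37 °C in complete medium; caspase 3/7 activity was read by Caspase-Glo luminescence. AC50 came from Hill fits of data normalized to DMSO and 10 uM staurosporine.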

[18] = Cellular Toxicity (caspase-3) H-4-II-E (AID 663); details: H-4-II-E rat hepatoma, scaled: DMSO 0%, 100 µM tamoxifen 100%; series mostly up to 92.2 µM;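 also: cells exposed to compound for 16 hr before readout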
Method in brief: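 Rat hepatoma H-4-II-E cells (1500/well) plated 5 hr, then exposed to compound titrations for 16 hr at 37 °C. Caspase-Glo 3/7 luminescence read after 20 min at RT; data normalized to DMSO and 100 uM tamoxifen, AC50 from Hill fits.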

[19] = Cellular Toxicity (caspase-3) Hek293 (AID 664); details: HEK293 caspase-3 activation, DMSO = 0%, 100 µM tamoxifen = 100%; at 92.2 µM (top of the series);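 also: cells exposed to compound for 16 h at 37 °C before readout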
Method in brief: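 HEK293 cells were exposed to compounds in complete medium for 16 hr at 37 °C, then caspase-3/7 activity was read by Caspase-Glo 3/7 luminescence after 20 min at room temperature. Data normalized to DMSO and 100 uM tamoxifen; AC50 from Hill fits.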

[20] = Cellular Toxicity (caspase-3) N2a (AID 665); details: N2a cells, luminescence, normalized: DMSO 0%, 10 µM staurosporine 100%; series mostly up to 92.2 µM;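 also: compound exposure lasted 16 h at 37 °C before readout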
Method in brief: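 Mouse N2a neuroblastoma cells (1500/well) were treated with compounds for 16 h at 37 °C, then caspase-3/7 activity was read by Caspase-Glo luminescence after 1 h at room temperature. Data were normalized to DMSO and 10 uM staurosporine; AC50 from Hill fits.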

Sequence of Glucocorticoid receptor (Homo sapiens) (P04150 whole entry, looked up, the tested form may be a part): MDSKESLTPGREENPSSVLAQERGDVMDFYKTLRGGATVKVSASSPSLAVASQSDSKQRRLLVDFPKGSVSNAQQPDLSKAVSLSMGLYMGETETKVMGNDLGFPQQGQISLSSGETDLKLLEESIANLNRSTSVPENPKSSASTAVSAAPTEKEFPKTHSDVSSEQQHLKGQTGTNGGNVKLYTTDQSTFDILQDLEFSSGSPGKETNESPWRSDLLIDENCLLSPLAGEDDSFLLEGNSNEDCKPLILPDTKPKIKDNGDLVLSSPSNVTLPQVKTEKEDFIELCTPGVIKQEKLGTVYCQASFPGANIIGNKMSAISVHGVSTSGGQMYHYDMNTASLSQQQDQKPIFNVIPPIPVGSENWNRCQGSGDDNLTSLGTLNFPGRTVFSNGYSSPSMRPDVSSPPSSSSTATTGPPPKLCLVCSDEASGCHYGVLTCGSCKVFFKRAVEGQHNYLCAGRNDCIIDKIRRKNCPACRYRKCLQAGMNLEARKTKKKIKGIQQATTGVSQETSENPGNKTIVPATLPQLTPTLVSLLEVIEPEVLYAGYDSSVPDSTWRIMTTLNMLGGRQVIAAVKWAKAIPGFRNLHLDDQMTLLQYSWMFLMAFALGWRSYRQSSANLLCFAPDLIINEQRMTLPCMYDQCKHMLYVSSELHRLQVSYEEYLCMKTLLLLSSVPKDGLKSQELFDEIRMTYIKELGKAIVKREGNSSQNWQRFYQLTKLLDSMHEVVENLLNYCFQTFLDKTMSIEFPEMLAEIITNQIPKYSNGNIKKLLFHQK
Sequence of 3',5'-cyclic-AMP phosphodiesterase 4B (Homo sapiens) (Q07343 whole entry, looked up): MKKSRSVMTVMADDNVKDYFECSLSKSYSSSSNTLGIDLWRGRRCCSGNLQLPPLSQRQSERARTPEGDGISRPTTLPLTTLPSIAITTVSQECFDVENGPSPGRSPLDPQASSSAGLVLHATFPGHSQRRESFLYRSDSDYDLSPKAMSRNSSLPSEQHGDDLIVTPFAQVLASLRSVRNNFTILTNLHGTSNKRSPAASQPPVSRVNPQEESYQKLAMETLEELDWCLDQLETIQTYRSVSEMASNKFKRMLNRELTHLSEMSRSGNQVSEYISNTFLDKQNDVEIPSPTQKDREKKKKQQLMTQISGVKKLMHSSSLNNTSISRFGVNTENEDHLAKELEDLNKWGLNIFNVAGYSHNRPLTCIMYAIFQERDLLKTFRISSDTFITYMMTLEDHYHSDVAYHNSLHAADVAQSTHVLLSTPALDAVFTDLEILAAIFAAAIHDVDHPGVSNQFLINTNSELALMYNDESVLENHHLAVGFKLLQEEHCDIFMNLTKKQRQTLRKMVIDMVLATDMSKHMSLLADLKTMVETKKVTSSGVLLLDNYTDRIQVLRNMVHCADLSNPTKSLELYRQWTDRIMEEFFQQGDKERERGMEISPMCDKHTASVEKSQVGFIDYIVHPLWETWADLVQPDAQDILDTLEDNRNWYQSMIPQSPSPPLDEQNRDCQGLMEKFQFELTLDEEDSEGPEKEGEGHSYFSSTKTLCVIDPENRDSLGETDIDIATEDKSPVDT

O=c1cc(N2CCOCC2)oc2c(-c3ccccc3)cccc12
inactive: Potency [1] > 46 µM | Potency [2] > 46 µM | Potency [3] | outcome [4]

CCCOc1ccc2nc(NC(=O)OC)[nH]c2c1
inactive: Potency [1] > 20.6 µM

COc1c2occc2cc2ccc(=O)oc12
inactive: Potency [1] > 20.6 µM | Potency [2] > 20.6 µM | Potency [3] | Potency [5] | Potency [6] | Potency [7] | Potency [8] | Potency [9] | Potency [10] | Potency [11] | outcome [12] | outcome [13] | outcome [14] | outcome [15] | outcome [16] | outcome [17] | outcome [18] | caspase-3 activation [19] 2.24% | outcome [20]

NNc1nncc2ccccc12
inactive: Potency [1] > 46 µM and > 20.6 µM | Potency [2] > 46 µM and > 20.6 µM | Potency [3] | outcome [4]

CC(=O)N1CCN(c2ccc(OC[C@H]3CO[C@](Cn4ccnc4)(c4ccc(Cl)cc4Cl)O3)cc2)CC1
inactive: Potency [1] > 46 µM | Potency [2] > 46 µM

Nc1nc(Cl)nc2c1ncn2[C@H]1C[C@H](O)[C@@H](CO)O1
inactive: Potency [1] > 20.6 µM

CC(C)c1ccc2c(c1)c(SC(C)(C)C)c(CC(C)(C)C(=O)O)n2Cc1ccc(Cl)cc1
inactive: Potency [1] > 46 µM | Potency [2] > 46 µM | Potency [3] | outcome [4]

CCOC(=O)C1=C(O)C(=O)N(Cc2ccccc2)C1
inactive: Potency [1] > 46 µM | Potency [2] > 46 µM

CCN(CC)CCOc1ccc(Cc2ccccc2)cc1
inactive: Potency [1] > 46 µM | Potency [2] > 46 µM | Potency [3]

Cc1c(OCC(F)(F)F)ccnc1CS(=O)c1nc2ccccc2[nH]1 (centres undefined)
inactive: Potency [1] > 46 µM and > 20.6 µM | Potency [2] > 46 µM and > 20.6 µM | Potency [3] | outcome [4]

O=C(NCCO[N+](=O)[O-])c1cccnc1
inactive: Potency [1] > 46 µM | Potency [2] > 46 µM | Potency [3] | outcome [4]

CCC1=C(C)CN(C(=O)NCCc2ccc(S(=O)(=O)NC(=O)NC3CCC(C)CC3)cc2)C1=O (centres undefined)
inactive: Potency [1] > 20.6 µM | Potency [2] > 20.6 µM | Potency [3] | outcome [4]

c1ccc2[nH]c(-c3cscn3)nc2c1
inactive: Potency [1] > 20.6 µM | Potency [2] > 20.6 µM | Potency [3] | Potency [7] | Potency [8] | Potency [9] | Potency [10] | Potency [11] | outcome [4] | outcome [12] | outcome [13] | outcome [14] | outcome [15] | outcome [16] | outcome [17] | outcome [18] | caspase-3 activation [19] -8.39% | outcome [20]

Cc1cccc(C#Cc2ccccc2)n1
inactive: Potency [1] > 46 µM | Potency [2] > 46 µM | Potency [3] | outcome [4]

CN(C)CCCC1(c2ccc(F)cc2)OCc2cc(C#N)ccc21 (centres undefined)
inactive: Potency [1] > 20.6 µM

CC(C)(S)[C@@H](N)C(=O)O
inactive: Potency [1] > 20.6 µM

N=C(N=C(N)N)N1CCOCC1
inactive: Potency [1] > 20.6 µM and > 46 µM | Potency [2] > 20.6 µM and > 46 µM | Potency [3] | outcome [4]

CN1C(C(=O)Nc2ccccn2)=C(O)c2sccc2S1(=O)=O
inactive: Potency [1] > 20.6 µM | Potency [2] > 20.6 µM | Potency [3] | outcome [4]

CC(C)Oc1ccc2c(=O)c(-c3ccccc3)coc2c1
inactive: Potency [1] > 20.6 µM

Cc1cc(C2CCCCC2)n(O)c(=O)c1
inactive: Potency [1] > 20.6 µM | Potency [2] > 20.6 µM | Potency [3] | outcome [4]
